50 compounds from ChEMBL document CHEMBL4513216, “Probing the Open Global Health Chemical Diversity Library for Multistage-Active Starting Points for Next-Generation Antimalarials” (ACS Infect Dis, 2020) can be followed below.

The campaign covered roughly 65,000 compounds. About 2,100 (3.2%) showed an effect of 50% or more. The median lay at about -52%. Only a selection was taken, and strong results are over-represented in it overall.

This assay has as its system Plasmodium falciparum. Description: Screen against P. falciparum Asexual Blood Stage (ABS), at 5uM. Type of assay: functional, Dd2. The following applies: tested at 5 uM.
`COCCNc1nc2c(c(NCc3cnc(C)c(C)c3)n1)CCNCC2`: the INHIBITION is -67.4%.

In the case of `O=C1CSC(c2cccnc2)c2c(n(C3CCOCC3)[nH]c2=O)N1` (stereo not given), the INHIBITION is listed as -140%.

Regarding `c1ccc(OC[C@]23COC[C@H]2CN(Cc2ccoc2)C3)nc1`, the INHIBITION was found to be 15.8%.

Regarding `CC(NCc1ccc(OCC(N)=O)cc1)c1ccc2c(c1)CCCC2` (stereo not given), the INHIBITION is on record as 73.4%.

With `c1ccc(CN2CCO[C@H]3[C@H](OCCN4CCCC4)CC[C@@H]32)nc1`, the INHIBITION is reported as 30%.

Regarding `Cc1ccc(O[C@@H]2C[C@H]3CN(c4ncc(F)cn4)CCN3C2)cc1`, the INHIBITION is recorded as -98.8%.

On to `Cn1c(=O)n(C)c2cc(C3SCC(=O)Nc4ccsc43)ccc21` (stereo not given), for which the INHIBITION is reported as -86.5%.

For the compound `Cc1nc(CN2CC[C@H]3[C@H]2CCN3c2ncccn2)cs1`, the INHIBITION was found to be -38%.

With `Cc1ccc(CN(CCCn2ccnc2)Cc2c(F)cccc2F)s1`, the INHIBITION was 81.5%.

With `Cc1ccc(-n2nnc(CC(=O)N3CCN(C(C)C)CC3)c2C)cc1`, the INHIBITION was -42.3%.

On to `c1cc(-c2n[nH]cc2-c2ccnc(N3CCCC3)n2)ccn1`, for which the INHIBITION came to 81.1%.

For `CN1CCC2(CC1)C(=O)N(c1cccnc1)c1ccc(F)cc12`, the INHIBITION is on record as 59.5%.

For `Cc1cc(Cc2ccc(F)cc2)cc(C2CCCNC2)n1` (stereo not given), the INHIBITION is 73.9%.

Turning to `CC(=O)N1CCOCC2(CCCNC2)C1` (stereo not given), the INHIBITION is listed as -96.3%.

As for `O=C(c1ccccc1)C1CCN(Cc2cc3c(cc2O)CCC3)CC1`, the INHIBITION is given as 90.1%.

`CO[C@H]1CCN(Cc2ccccn2)[C@@H]2CN(Cc3ccco3)C[C@H]12`: the INHIBITION turned out to be 67.7%.

Take `c1ccc(C2CN(C3CC3)CC3(CCN(Cc4cscn4)CC3)C2)cc1` (stereo not given): the INHIBITION is reported as 80.4%.

As to `CCn1ccnc1CN(C)C1CCCN(CCc2ccccc2)C1` (stereo not given), the INHIBITION was 77.1%.

As to `Cc1nc(CO[C@@H]2CN(Cc3cccnc3)[C@@H]3COC[C@@H]32)cs1`, the INHIBITION is -14.2%.

For `CN1C(=O)C2(CCNCC2)c2cc(F)ccc21`, the INHIBITION was -85.9%.

As to `O=C(c1ccc(F)c(F)c1)N1C[C@H]2CNC[C@H]2C1`, the INHIBITION is given as -51.2%.

Consider `COCCNc1nc2c(c(NCCc3cccs3)n1)CCNCC2`, for which the INHIBITION turned out to be 81.9%.

Turning to `CCOCC(O)CN1CCN(C(=O)Cc2ccccc2C)CC1` (stereo not given), the INHIBITION is given as -143%.

As for `O=S(=O)(NC1CCC12CCN(CC1CC1)CC2)c1ccccc1` (stereo not given), the INHIBITION is 71.2%.

Regarding `Cn1ccnc1NC[C@@H]1CCC[C@@H]2CN(Cc3cccnc3)C[C@@H]21`, the INHIBITION is reported as -26.3%.

`COCCN1CCC2(COCc3c(C)nc(N(C)C)nc32)C1` (stereo not given): the INHIBITION was -49.6%.

Consider `O=S(=O)(C1CC1)N1CCOC2(CCCN(Cc3ccccn3)C2)C1` (stereo not given), for which the INHIBITION is on record as -97.5%.

Consider `CN(C)c1ncc2c(n1)C1(CCN(Cc3ccccc3)C1)COC2` (stereo not given), for which the INHIBITION was 27.6%.

`COc1cc(C2SCC(=O)Nc3n[nH]cc32)cc(OC)c1O` (stereo not given): the INHIBITION was found to be -36%.

Consider `COc1ccccc1C1SCC(=O)Nc2c1c(=O)[nH]n2C1CCOCC1` (stereo not given), for which the INHIBITION was -116%.

For `Cc1ncsc1CN1CCO[C@H]2[C@H](Oc3ccccn3)CC[C@@H]21`, the INHIBITION is given as -24.4%.

In the case of `COc1ncccc1CN1C[C@@H]2OCCN(CCN(C)C)[C@@H]2C1`, the INHIBITION is -3.36%.

As for `Cc1n[nH]cc1CNC1(c2ccc(F)cc2)CCCC1`, the INHIBITION is 83.4%.

As for `Cc1cnn(CC2CCCN2Cc2nc(C)c3ccccc3n2)c1` (stereo not given), the INHIBITION is on record as 78%.

With `CCn1cc(CN2CCCC(COc3ccc(F)cc3)C2)cn1` (stereo not given), the INHIBITION is given as 75.5%.

As to `Cc1cc(Cc2ccccc2)cc(C2CCCNC2)n1` (stereo not given), the INHIBITION is listed as 76.1%.

Consider `O=C1CO[C@H]2CN(C3CCOCC3)C[C@H]2N1Cc1ccccn1`, for which the INHIBITION is reported as -104%.

`CCOCCN1CCN(CC(O)c2cc(Cl)ccc2Cl)CC1` (stereo not given): the INHIBITION amounted to 78.5%.

`CCCc1nc(CNC(C)Cn2cccn2)cs1` (stereo not given): the INHIBITION was -91.5%.

Regarding `c1ccc(COC[C@@]23CCC[C@@H]2CN(Cc2ccccn2)C3)nc1`, the INHIBITION is recorded as -56.9%.

Turning to `NC1(c2nc(-c3ccccc3)cc(=O)[nH]2)CCCCC1`, the INHIBITION is reported as -0.415%.

For the compound `CCC(C)CN1CCC(n2cc(C3CCCCC3)nn2)CC1` (stereo not given), the INHIBITION was 77.1%.

As to `Cc1nc2c(c(NCc3ccc(-c4ccccn4)s3)n1)CCNCC2`, the INHIBITION is on record as 73.6%.

Regarding `c1ccc(COC[C@H]2CC[C@H]3[C@H](CCN3Cc3ccco3)O2)nc1`, the INHIBITION is recorded as -63.4%.

As to `Cc1ccccc1CC(=O)N1C[C@@H](O)[C@H](N2CCOCC2)C1`, the INHIBITION was -16.5%.

With `COCC1CC2(CCNCC2)CN1c1ncccn1` (stereo not given), the INHIBITION is on record as -33.8%.

In the case of `CN(C)c1ncc2c(n1)C1(CCN(CC3CC3)C1)COC2` (stereo not given), the INHIBITION is recorded as -2.79%.

As for `O=C(Cc1ccccn1)N1C[C@H]2CN(Cc3ccccn3)C[C@H]2C1`, the INHIBITION is recorded as -68.5%.

Consider `CC(C)(C)c1cc(CN2C[C@@H]3CC[C@H]2CN(Cc2ccccn2)C3)n[nH]1`, for which the INHIBITION was 74.1%.

For `CC(C)n1[nH]c(=O)c2c1NC(=O)CSC2c1cccc(OCC(N)=O)c1` (stereo not given), the INHIBITION is -96.5%.
